A selection: hits, their analogues and other compounds. The true share with any hit is near 19%.
LASV entry inh – inhibitors of Lassa virus binding or cell entry; Lassa virus pseudotype entry inhibition, cell reporter; Potency, µM (doses to about 37.9 µM), actives largely listed as inhibitors; 300,000 compounds, 1.2% hits; calls by dose curve; tested in HEK293 cells; also: nearly all actives have a fitted effect of over 50% in size
Pf growth 48h – inhibits P. falciparum growth in the first generation, 48 h | Potency, µM (series often up to 28.7 µM), hits mostly inhibitors | AID 504832 | 310,000 compounds, 5.9% hits | P. falciparum luciferase growth in erythrocytes, 48 h
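Parasite viability was followed by luminescence of a genomically integrated firefly luciferase. Cultures held 0.1% parasitemia at 2% hematocrit (final), incubated under 5% CO2 at 37 C.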
Marburg entry inh – inhibitors of Marburg virus binding or cell entry; Marburg virus pseudotyped entry inhibition, cell reporter; Potency, µM (highest dose often 37.8 µM), actives largely listed as inhibitors; 300,000 compounds, 1.8% hits; AID 540276; calls by dose curve; tested in HEK293 cells
Shiga toxin inh – blocks Shiga toxin action in Vero cells; 290,000 compounds, 9.2% hits; Vero cells, Shiga toxin protein synthesis inhibition reporter; inhibition, % at 38.7 µM; in the data active = inhibition mostly above about 28%, no sharp cut-off; inactive = mostly below about 43%
Pf growth 96h – inhibits malaria parasite growth, 96 h; P. falciparum luciferase reporter growth, 96 h; Potency, µM (doses to about 28.7 µM), hits mostly inhibitors; 320,000 compounds, 6.9% hits
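Parasite growth measured via integrated firefly luciferase reporter in P. falciparum. Infected erythrocytes at 2% hematocrit, 0.05% parasitemia final were treated 96 hours at 37 C under 5% CO2, and luminescence was read.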
Cycloheximide cs – affects cycloheximide protein synthesis inhibition readout, counter-screen | cell reporter, cycloheximide protein synthesis inhibition counterscreen | 300,000 compounds, 12% hits | AID 2314 | max response, %; in the data active = max response mostly above about 13%, no sharp cut-off; inactive = mostly below about 14%; also: read at 38.3 µM for the half of the compounds with a filed dose
Of the large screens only hits and unclear results are named; the others gave an inactive call. Unless noted, calls follow the shape of the dose curve; as a rule, active = well fitted inhibition curve with a large enough effect; inconclusive = small, poorly fitted or top-dose-only effect, or another doubt; inactive = no such curve, though single readings can be large or run the other way.

COC(=O)c1cccc(C23CC4(C2)[C@H](CN(Cc2ccc(-c5ccccc5)cc2)[C@@H]4c2ccccc2)C3c2ccc(C(F)(F)F)cc2)c1 (some centres undefined)	Pf growth 48h inconclusive, Pf growth 96h inconclusive (no result: LASV entry inh, Marburg entry inh)
CC1CCCCC1NC1CCN(C)CC1 (centres undefined)	Pf growth 96h 9.3µM (no result: LASV entry inh, Marburg entry inh)
COCCNC(=O)c1ccc(Cn2c(SCC(N)=O)nc3ccccc3c2=O)cc1	none (no result: Pf growth 48h, Marburg entry inh, Shiga toxin inh, Pf growth 96h, Cycloheximide cs)
CCNC(=O)NC(=O)C(C)OC(=O)c1c(C)nn(Cc2ccccc2)c1Cl (centres undefined)	LASV entry inh inconclusive, Pf growth 48h 13µM, Marburg entry inh inconclusive, Pf growth 96h inconclusive
CCOC(=O)c1c(NC(=O)CN(C)C2CCN(C)CC2)sc(C(=O)Nc2ccccc2)c1C	Pf growth 48h inconclusive, Pf growth 96h inconclusive (no result: LASV entry inh, Marburg entry inh)
O=C(Nc1ccc(N2CCN(Cc3ccccc3)CC2)cc1)c1ccccc1[N+](=O)[O-]	none (no result: LASV entry inh, Marburg entry inh)
Cc1nc2ccccc2c(=O)n1C1CCCCCC1	Pf growth 48h inconclusive
CC(Nc1ccc(-c2nc(-c3ccccn3)no2)cc1[N+](=O)[O-])c1ccccc1 (centres undefined)	none (no result: Pf growth 48h, Shiga toxin inh, Pf growth 96h, Cycloheximide cs)
NS(=O)(=O)c1ccc(CCNS(=O)(=O)c2ccccc2)cc1	Pf growth 96h inconclusive
O=C(NC1CCCCCC1)C(=S)NCc1ccccc1	LASV entry inh inconclusive, Shiga toxin inh 62, Pf growth 96h inconclusive, Cycloheximide cs 39
O=C(c1ccc(-n2c(SCc3cc(F)ccc3F)nc3ccccc3c2=O)cc1)N1CCOCC1	LASV entry inh inconclusive, Pf growth 48h inconclusive, Marburg entry inh inconclusive
CN=c1scc(-c2ccc(F)cc2)n1/N=C/c1ccc(O)c(O)c1	LASV entry inh inconclusive, Marburg entry inh 18µM, Pf growth 96h inconclusive
COC(=O)C1=C(CCc2ccccc2)NC(=O)NC1c1ccc(Br)cc1 (centres undefined)	Pf growth 96h 13µM (no result: LASV entry inh, Marburg entry inh)
COc1cccc(C(=O)NNC(=O)C(=O)Nc2cccc(Cl)c2C)c1	Marburg entry inh inconclusive
COc1cccc(/C=N/NC(=O)c2ccc(CN3c4cccc5cccc(c45)S3(=O)=O)cc2)c1	Pf growth 96h 10.4µM
COc1ccc(CCNS(=O)(=O)c2cc3c4c(c2)CC(=O)N4CCC3)cc1	Pf growth 48h 9.3µM (no result: LASV entry inh, Marburg entry inh)
CN(C)C(=O)Oc1noc2cc(Cl)ccc12	Pf growth 48h inconclusive, Pf growth 96h 3.29µM (no result: LASV entry inh, Marburg entry inh)
CCCCC(c1nnnn1Cc1ccco1)N1CCN(c2nc3ccccc3s2)CC1 (centres undefined)	LASV entry inh inconclusive, Pf growth 48h 9.28µM, Marburg entry inh inconclusive, Shiga toxin inh 62.4, Cycloheximide cs 23.0 (no result: Pf growth 96h)
Cc1nc2sc(C(=O)N(C)Cc3ccccc3)c(NC(=O)c3ccccc3)c2c(C)c1Cl	Marburg entry inh inconclusive (no result: Pf growth 48h, Shiga toxin inh, Pf growth 96h, Cycloheximide cs)
COc1ccc(/C(N)=C/C(=O)C(C)(C)C)cc1	Cycloheximide cs 19
COc1ccc(C2=NN(C(=O)CCC(=O)O)C(c3ccccc3F)C2)cc1 (centres undefined)	Pf growth 96h 2.33µM
O=C(NC(=S)Nc1ccc(Cl)cc1)c1ccccc1	LASV entry inh inconclusive, Marburg entry inh inconclusive, Shiga toxin inh 72, Cycloheximide cs 89
CCc1noc(C)c1C(=O)Nc1nc2c(F)cc(F)cc2s1	Pf growth 48h inconclusive (no result: LASV entry inh, Marburg entry inh, Shiga toxin inh, Cycloheximide cs)
Cc1ccc2c(c1)N(CC(=O)NC1CCCC1)C(=O)CO2	Pf growth 96h inconclusive
COC(=O)C(=C/C=C/c1cccnc1)C(=O)OC	Pf growth 48h inconclusive
CCOC(=O)C(=O)Nc1ccc(S(=O)(=O)Nc2ncccn2)cc1	Pf growth 96h inconclusive (no result: Pf growth 48h)
Cc1c(OC(C)C(=O)NCC(O)c2ccccc2)ccc2c3c(c(=O)oc12)CCCC3 (centres undefined)	Pf growth 48h 8.3µM, Pf growth 96h 4.1µM (no result: LASV entry inh, Marburg entry inh)
CN(C)S(=O)(=O)c1cccc(NC(=O)c2n[nH]c(=O)c3ccccc23)c1	Marburg entry inh inconclusive, Pf growth 96h inconclusive
CCOC(=O)C1=NNC(C(=O)c2ccc(Cl)cc2)C1c1ccccc1 (centres undefined)	none
CN1CCN(c2ccc(C(=O)c3ccc(Br)cc3)cc2[N+](=O)[O-])CC1	Marburg entry inh 7.94µM
C=CCN1C(=O)c2ccc(C(=O)N3CCN(S(=O)(=O)c4cccc(Cl)c4)CC3)cc2C1=O	Pf growth 48h 10µM, Pf growth 96h 13µM
COc1cccc(C(C(=O)NC2CCCC2)N(C(=O)c2ccco2)c2ccc(-n3cnnn3)c(C)c2)c1OC (centres undefined)	Pf growth 48h 9.28µM, Marburg entry inh inconclusive
CCOC(=O)c1ccc(S(=O)(=O)N2CCN(C3CC(=O)N(c4ccccc4C(F)(F)F)C3=O)CC2)cc1 (centres undefined)	Pf growth 48h 13.1µM, Pf growth 96h 11.7µM (no result: Shiga toxin inh, Cycloheximide cs)
O=C(N/N=C/c1cccn1-c1cccc(C(=O)O)c1)Nc1ccccc1	Shiga toxin inh 52, Cycloheximide cs 31
CS(=O)(=O)N1CCN(c2ccc(NC(=O)C(c3ccccc3)c3ccccc3)cc2)CC1	Pf growth 48h inconclusive
Fc1ccc(NC(=S)N2CCCN(c3ccc(C(F)(F)F)cn3)CC2)c(F)c1	Pf growth 48h 10.4µM, Pf growth 96h inconclusive (no result: LASV entry inh, Marburg entry inh)
CCN(CC)S(=O)(=O)c1ccc(/C=C/C(=O)Nc2ccccc2N2CCOCC2)cc1	LASV entry inh inconclusive, Pf growth 48h inconclusive, Marburg entry inh inconclusive, Pf growth 96h inconclusive
CC(=O)c1cc(C#N)c(SCc2ccccn2)nc1C	Marburg entry inh inconclusive, Shiga toxin inh 68.3, Cycloheximide cs 46.7
CC(Sc1nn(-c2ccccc2)c(=S)s1)C(=O)NCC1CCCO1 (centres undefined)	Pf growth 48h 9.3µM, Pf growth 96h 13µM (no result: LASV entry inh, Marburg entry inh, Shiga toxin inh, Cycloheximide cs)
COc1ccc(CNC(=O)C2CCN(c3nccs3)CC2)cc1	none (no result: Pf growth 96h)
CCOC(=O)c1c(NC(=O)CSc2cccc[n+]2[O-])sc(C(=O)Nc2ccccc2)c1C	Marburg entry inh inconclusive, Shiga toxin inh 72, Pf growth 96h inconclusive, Cycloheximide cs 27
COc1ccc(/C=C2/CCc3ccccc3C2=O)cc1CN1CCOCC1	LASV entry inh inconclusive, Marburg entry inh inconclusive, Shiga toxin inh 92, Cycloheximide cs 51
Cc1nc(NC(=O)c2csc3ccccc23)sc1C	LASV entry inh inconclusive, Marburg entry inh inconclusive, Shiga toxin inh 122.6, Cycloheximide cs 39.4 (no result: Pf growth 96h)
CCn1c(C)nc2cc(S(=O)(=O)C(F)F)ccc21	none
COc1c(C)cc(C(=O)C2CCCN(Cc3ccccn3)C2)cc1C (centres undefined)	Pf growth 48h 2.1µM, Marburg entry inh inconclusive
COc1cc(/C=N/Nc2ncc(C(F)(F)F)cc2Cl)cc(OC)c1O	none
CC(C)(C)C(=O)/C=C(\N)c1ccncc1	Marburg entry inh inconclusive, Pf growth 96h inconclusive
O=C(Nc1cccc(C(F)(F)F)c1)C1CCCN(c2ncccn2)C1 (centres undefined)	none
CCCCNc1cc(=O)oc2ccccc12	Pf growth 48h inconclusive, Pf growth 96h inconclusive
Cc1nn(Cc2ccccc2Cl)c(Cl)c1C(=O)NCCc1ccccc1	LASV entry inh inconclusive, Shiga toxin inh 100, Cycloheximide cs 47
CC(=O)c1cccc(NC(=O)CCCN2C(=O)COc3ccc(C)cc32)c1	none (no result: Pf growth 48h, Shiga toxin inh, Pf growth 96h, Cycloheximide cs)
CC(C)c1[nH]nc2c1C(c1cccc(OC(=O)N3CCOCC3)c1)C(C#N)=C(N)O2 (centres undefined)	Pf growth 96h 12µM
CCOc1ccc(C(C(=O)NC2CCCCC2)N(C(=O)Cc2cccs2)c2ccc(-n3cnnn3)c(OC)c2)cc1 (centres undefined)	LASV entry inh inconclusive, Pf growth 48h 10.4µM, Marburg entry inh inconclusive, Pf growth 96h 7.38µM
